Inconclusive results are not listed. Activity calls are given as the source filed them. Rule for the calls, unless noted: active = hit-call score of the fitted dose curve at least 0.9, where 1 is the maximum; inactive = score below 0.9.
Key:
[1] = ACEA_ER_80hr: ACEA Biosciences xCELLigence Real-Time Cell Analysis on Estrogen Receptor Agonism for Proliferation (AID 2282667; active = hit-call score of the fitted dose curve at least 0.9, where 1 is the maximum); settings: T47D proliferation, impedance (xCELLigence), 80 h
Summary of the method: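 Impedance readout (RT-CES) of T47D proliferation at 80 h post-dose; gain of signal vs DMSO baseline. Compounds: 8 conc, 1:4 serial, top 100 uM final, ≤0.5% DMSO; biological duplicate.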

[2] = APR_HepG2_CellCycleArrest_24hr: Apredica 24-hour HepG2 Assay for Cell Cycle Arrest (AID 2282905); settings: imaging, actives raise or lower the signal;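 note: cell cycle arrest scored as ratio of 2N to 4N nuclear DNA content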
Summary of the method: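 Cell cycle arrest is scored from nuclear DNA content measured by high-content imaging of Hoechst 33342-stained HepG2 cells following 24-hour treatment at ten concentrations up to 200 uM, with DMSO as baseline.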

[3] = APR_HepG2_NuclearSize_24hr: Apredica 24-hour HepG2 Assay for Nuclear Size (AID 2282907); settings: high-content imaging, actives raise or lower the signal
Summary of the method: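 Compounds in DMSO (final 0.5%) were added to human HepG2 hepatoma cells at ten concentrations up to 200 uM for 24 hr. Fixed nuclei were stained with Hoechst 33342, and nuclear diameter was quantified from automated images.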

[4] = APR_HepG2_CellLoss_24hr: Apredica 24-hour HepG2 Assay for Cell Loss (AID 2282908); settings: high-content imaging;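 for AC50: fit in both directions so a hit may be cell loss or gain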
Summary of the method: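 Cell number is quantified by fluorescence imaging of Hoechst 33342-stained nuclei following dosing at 0.39–200 uM in 0.5% DMSO. Curves are fitted in both directions from the DMSO baseline.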

[5] = APR_HepG2_MicrotubuleCSK_24hr: Apredica 24-hour HepG2 Assay for Microtubule CSK Stabilty (AID 2282909); settings: HepG2 microtubule cytoskeleton imaging, actives raise or lower the signal
Summary of the method: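 Steps: dose HepG2 for 24 h (0.39–200 uM, 0.5% DMSO); fix 30 min in 3.7% formaldehyde at room temperature; permeabilize; stain alpha-tubulin 60 min; image microtubule cytoskeleton at 20x. Signal change fitted in both directions relative to DMSO.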

[6] = APR_HepG2_MitoticArrest_24hr: Apredica 24-hour HepG2 Assay for Mitotic Arrest (AID 2282910); settings: high-content imaging, actives raise or lower the signal
Summary of the method: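 Compounds are dosed onto HepG2 cells across ten concentrations up to 200 uM for 24 hr. Cells are then fixed in 3.7% formaldehyde, permeabilised, and labelled for phospho-histone H3 and nuclei; images are scored by cell cycle analysis and fitted bidirectionally relative to DMSO.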

[7] = APR_HepG2_MitoMembPot_24hr: Apredica 24-hour HepG2 Assay for Mitochondrial Membrane Potential (AID 2282911); settings: imaging, actives raise or lower the signal
Summary of the method: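 HepG2, 24 hr dosing, 10 concentrations 0.39–200 uM, 0.5% DMSO final. Live-cell MitoTracker Red CMXRos 250 nM 30 min, then 3.7% formaldehyde fix. HCS fluorescence imaging, 20x; bidirectional fit vs DMSO baseline.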

[8] = APR_HepG2_MitoMass_24hr: Apredica 24-hour HepG2 Assay for Mitochondrial Mass (AID 2282912); settings: high-content imaging, actives raise or lower the signal
Summary of the method: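 The liver line HepG2 was dosed in duplicate across a 0.39–200 uM series, with final DMSO held at 0.5% v/v, and harvested at 24 hr. High-content imaging measured mitochondrial dye staining.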

[9] = APR_HepG2_p53Act_24hr: Apredica 24-hour HepG2 Assay for p53 Activation (AID 2282913); settings: high-content imaging, actives raise or lower the signal;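 note: p53 protein immunofluorescence averaged per cell in HepG2 with Hoechst nuclei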
Summary of the method: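 Read-out: Cy5 immunofluorescence for p53 in fixed, permeabilized HepG2, imaged by HCS with Hoechst-defined nuclei. Dosing was 24 hr at 0.39–200 uM in 0.5% DMSO. Curves were fitted bidirectionally relative to DMSO.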

[10] = APR_HepG2_CellCycleArrest_72hr: Apredica 72-hour HepG2 Assay for Cell Cycle Arrest (AID 2282914); settings: high-content imaging, actives raise or lower the signal
Summary of the method: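 HepG2, 72 hr exposure, 10-point 0.39–200 uM, duplicate, 0.5% DMSO final. Fix 3.7% formaldehyde 30 min RT, Triton X-100 0.5%, Hoechst 33342 2 ug/mL. ArrayScan 20x, six fields/well; DNA content per nucleus; bidirectional fit vs DMSO.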

SMILES | AC50 [1] | outcome [2] | outcome [3] | outcome [4] | outcome [5] | outcome [6] | outcome [7] | outcome [8] | outcome [9] | outcome [10] | outcome [1] | AC50 [2] | AC50 [4] | AC50 [9] | AC50 [10] | AC50 [5] | AC50 [6] | AC50 [3] | AC50 [7] | AC50 [8]
CCCCCCCCCCCCCCCCCC(=O)O | 2.04 µM (active) | inactive | inactive | inactive | inactive | inactive | inactive | inactive | inactive | inactive | – | – | – | – | – | – | – | – | – | –
C[Si]1(C)O[Si](C)(C)O[Si](C)(C)O[Si](C)(C)O1 | – | inactive | inactive | inactive | inactive | inactive | inactive | inactive | inactive | inactive | inactive | – | – | – | – | – | – | – | – | –
Nc1ccccc1N | – | – | inactive | – | inactive | inactive | inactive | inactive | – | – | inactive | 15.8 µM (active) | 12.9 µM (active) | 32.3 µM (active) | 5.63 µM (active) | – | – | – | – | –
CCCc1cc(=O)[nH]c(=S)[nH]1 | 0.747 µM (active) | inactive | inactive | inactive | inactive | inactive | inactive | inactive | inactive | inactive | – | – | – | – | – | – | – | – | – | –
Cc1ccc(C)c(C)c1 | – | inactive | inactive | inactive | inactive | inactive | inactive | inactive | inactive | inactive | inactive | – | – | – | – | – | – | – | – | –
CCCCCCCCCCO | 19.8 µM (active) | inactive | inactive | inactive | inactive | inactive | inactive | inactive | inactive | inactive | – | – | – | – | – | – | – | – | – | –
C1CCC(SSC2CCCCC2)CC1 | – | – | inactive | – | inactive | inactive | inactive | inactive | – | – | inactive | 72.3 µM (active) | 77.9 µM (active) | 88.4 µM (active) | 62 µM (active) | – | – | – | – | –
Cc1ccc(N(C)C)cc1 | – | inactive | inactive | inactive | inactive | inactive | inactive | inactive | inactive | inactive | inactive | – | – | – | – | – | – | – | – | –
Nc1nc(N)c2nc(CNc3ccc(C(=O)N[C@@H](CCC(=O)O)C(=O)O)cc3)cnc2n1 | – | inactive | inactive | inactive | inactive | inactive | inactive | inactive | inactive | inactive | inactive | – | – | – | – | – | – | – | – | –
CCNc1cccc(C)c1 | – | inactive | inactive | inactive | inactive | inactive | inactive | inactive | inactive | inactive | inactive | – | – | – | – | – | – | – | – | –
O=C(O)CCCCC(=O)O | – | inactive | inactive | inactive | inactive | inactive | inactive | inactive | inactive | inactive | inactive | – | – | – | – | – | – | – | – | –
CCCCCCCCCCCCCO | – | inactive | inactive | – | – | – | inactive | inactive | inactive | – | inactive | – | 138 µM (active) | – | 52.3 µM (active) | 117 µM (active) | 107 µM (active) | – | – | –
Cc1ccc(Cl)cc1 | – | inactive | inactive | inactive | inactive | inactive | inactive | inactive | inactive | inactive | inactive | – | – | – | – | – | – | – | – | –
C[C@]12C=CC(=O)C=C1CC[C@@H]1[C@@H]2C(=O)C[C@@]2(C)[C@H]1CC[C@]2(O)C(=O)CO | 14.8 µM (active) | inactive | inactive | inactive | inactive | inactive | inactive | inactive | inactive | inactive | – | – | – | – | – | – | – | – | – | –
NCCO | – | inactive | inactive | inactive | inactive | inactive | inactive | inactive | inactive | inactive | inactive | – | – | – | – | – | – | – | – | –
CNCc1cc(F)ccc1Oc1ccc(Cl)c(Cl)c1 | – | inactive | – | – | inactive | – | – | – | – | inactive | inactive | – | 101 µM (active) | 52.4 µM (active) | – | – | 31.4 µM (active) | 54.7 µM (active) | 109 µM (active) | 32.6 µM (active)
COc1ccc(C)cc1N | – | inactive | inactive | inactive | inactive | inactive | inactive | inactive | inactive | inactive | inactive | – | – | – | – | – | – | – | – | –
COc1cc(S(=O)(=O)O)c(C)cc1N=Nc1c(O)ccc2cc(S(=O)(=O)O)ccc12 | – | inactive | inactive | inactive | inactive | inactive | – | inactive | inactive | inactive | inactive | – | – | – | – | – | – | – | 100 µM (active) | –
Oc1ccc2c(c1)OC[C@@H](N1CCC(O)(c3ccc(F)cc3)CC1)[C@H]2O | – | inactive | inactive | inactive | inactive | inactive | – | inactive | inactive | inactive | inactive | – | – | – | – | – | – | – | 58.7 µM (active) | –
COc1cc(-c2nc(NC(=O)c3cc4cc(C)cc(C)c4n3CC(=O)O)sc2CCC2CCCCC2)c(OC)cc1Cl | – | – | – | – | – | – | – | – | – | – | inactive | 38.6 µM (active) | 29.3 µM (active) | 43.4 µM (active) | 23.4 µM (active) | 26.5 µM (active) | 35.1 µM (active) | 61.4 µM (active) | 15 µM (active) | 14.4 µM (active)
CCc1c(C(=O)NN2CCCCC2)nn(-c2ccc(Cl)cc2Cl)c1-c1ccc(Br)cc1 | 1.69 µM (active) | – | inactive | – | – | – | inactive | – | inactive | – | – | 27.9 µM (active) | 21.5 µM (active) | – | 14.6 µM (active) | 39 µM (active) | 46.8 µM (active) | – | – | 47 µM (active)
CCCCCCOCCO | – | inactive | inactive | inactive | inactive | inactive | inactive | inactive | inactive | inactive | inactive | – | – | – | – | – | – | – | – | –
Cc1ccc(C)c(O)c1C | – | inactive | inactive | inactive | inactive | inactive | inactive | inactive | inactive | – | inactive | – | – | – | 12 µM (active) | – | – | – | – | –
